Reference: PMC11006913

These sequences were tested against HOXB9 (Homo sapiens, UniProt P17482 171-250, T197M) (assay: PBM; 200 nM protein, PBS). Conditions: dsDNA, one strand shown.
Chain of HOXB9 (Homo sapiens, UniProt P17482 171-250, T197M) (P17482 171-250 T197M): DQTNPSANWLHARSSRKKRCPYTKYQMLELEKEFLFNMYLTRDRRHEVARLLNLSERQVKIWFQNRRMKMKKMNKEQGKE

| Sequence | binding signal |
| --- | --- |
| CCACGTCG | 8.7 upbm affinity estimate (log intensity, higher = more binding, comparable within an allelic series) |
| GGAACCCC | 8.42 upbm affinity estimate (log intensity, higher = more binding, comparable within an allelic series) |
| GGAGCTAC | 8.61 upbm affinity estimate (log intensity, higher = more binding, comparable within an allelic series) |
| CCTGCGGC | 8.26 upbm affinity estimate (log intensity, higher = more binding, comparable within an allelic series) |
| CCCGCGAG | 8.58 upbm affinity estimate (log intensity, higher = more binding, comparable within an allelic series) |
| CGTGGACC | 8.66 upbm affinity estimate (log intensity, higher = more binding, comparable within an allelic series) |
| CGGCGCCA | 8.53 upbm affinity estimate (log intensity, higher = more binding, comparable within an allelic series) |
| CTCCCGCC | 8.4 upbm affinity estimate (log intensity, higher = more binding, comparable within an allelic series) |
| ACCGGCCT | 8.37 upbm affinity estimate (log intensity, higher = more binding, comparable within an allelic series) |
| CCTTCGCG | 8.71 upbm affinity estimate (log intensity, higher = more binding, comparable within an allelic series) |
| CGAAGGAC | 8.68 upbm affinity estimate (log intensity, higher = more binding, comparable within an allelic series) |
| GCCACTCC | 8.73 upbm affinity estimate (log intensity, higher = more binding, comparable within an allelic series) |
| GCAGCCCC | 8.47 upbm affinity estimate (log intensity, higher = more binding, comparable within an allelic series) |
| GCACCGCC | 8.24 upbm affinity estimate (log intensity, higher = more binding, comparable within an allelic series) |
| GAGCGCAA | 8.55 upbm affinity estimate (log intensity, higher = more binding, comparable within an allelic series) |
| CAATCAAC | 9.17 upbm affinity estimate (log intensity, higher = more binding, comparable within an allelic series) |
| GGACCTAC | 8.72 upbm affinity estimate (log intensity, higher = more binding, comparable within an allelic series) |
| AGGAACCC | 8.41 upbm affinity estimate (log intensity, higher = more binding, comparable within an allelic series) |
| AGCATCCG | 8.64 upbm affinity estimate (log intensity, higher = more binding, comparable within an allelic series) |
| AGGTCTGG | 8.53 upbm affinity estimate (log intensity, higher = more binding, comparable within an allelic series) |

| Sequence | binding signal |
| --- | --- |
| ATTAACAA | 9.96 upbm affinity estimate (log intensity, higher = more binding, comparable within an allelic series) |
| ACACCCAG | 8.69 upbm affinity estimate (log intensity, higher = more binding, comparable within an allelic series) |
| CCGATCGG | 8.51 upbm affinity estimate (log intensity, higher = more binding, comparable within an allelic series) |
| GCGGGTGA | 8.59 upbm affinity estimate (log intensity, higher = more binding, comparable within an allelic series) |
| GAAGCGGC | 8.49 upbm affinity estimate (log intensity, higher = more binding, comparable within an allelic series) |
| AGGGCGTG | 8.57 upbm affinity estimate (log intensity, higher = more binding, comparable within an allelic series) |
| CCACGCCG | 8.48 upbm affinity estimate (log intensity, higher = more binding, comparable within an allelic series) |
| GGCGCAGA | 8.52 upbm affinity estimate (log intensity, higher = more binding, comparable within an allelic series) |
| AGCGCGCC | 8.57 upbm affinity estimate (log intensity, higher = more binding, comparable within an allelic series) |
| CCCGTCTC | 8.46 upbm affinity estimate (log intensity, higher = more binding, comparable within an allelic series) |
| CGTGGCTC | 8.5 upbm affinity estimate (log intensity, higher = more binding, comparable within an allelic series) |
| CCCCGGAC | 8.48 upbm affinity estimate (log intensity, higher = more binding, comparable within an allelic series) |
| GCCTCCGC | 8.43 upbm affinity estimate (log intensity, higher = more binding, comparable within an allelic series) |
| GTCCGGCA | 8.68 upbm affinity estimate (log intensity, higher = more binding, comparable within an allelic series) |
| GACATAAA | 9.74 upbm affinity estimate (log intensity, higher = more binding, comparable within an allelic series) |
| AGACGCGG | 8.63 upbm affinity estimate (log intensity, higher = more binding, comparable within an allelic series) |
| CGCCGGGA | 8.5 upbm affinity estimate (log intensity, higher = more binding, comparable within an allelic series) |
| CCAGACCG | 8.54 upbm affinity estimate (log intensity, higher = more binding, comparable within an allelic series) |
| CAGGGGCC | 8.21 upbm affinity estimate (log intensity, higher = more binding, comparable within an allelic series) |

These sequences were tested against HOXB9 (Homo sapiens, UniProt P17482 171-250) (assay: PBM; 200 nM protein, PBS). Conditions: dsDNA, one strand shown.
Chain of HOXB9 (Homo sapiens, UniProt P17482 171-250) (P17482 171-250): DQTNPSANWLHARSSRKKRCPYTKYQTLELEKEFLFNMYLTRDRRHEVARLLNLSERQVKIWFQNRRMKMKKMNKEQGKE

| Sequence | binding signal |
| --- | --- |
| CCACGTCG | 8.53 upbm affinity estimate (log intensity, higher = more binding, comparable within an allelic series) |
| GGAACCCC | 8.48 upbm affinity estimate (log intensity, higher = more binding, comparable within an allelic series) |
| GGAGCTAC | 8.26 upbm affinity estimate (log intensity, higher = more binding, comparable within an allelic series) |
| CCTGCGGC | 8.14 upbm affinity estimate (log intensity, higher = more binding, comparable within an allelic series) |
| CCCGCGAG | 8.45 upbm affinity estimate (log intensity, higher = more binding, comparable within an allelic series) |
| CGTGGACC | 8.61 upbm affinity estimate (log intensity, higher = more binding, comparable within an allelic series) |
| CGGCGCCA | 8.36 upbm affinity estimate (log intensity, higher = more binding, comparable within an allelic series) |
| CTCCCGCC | 8.4 upbm affinity estimate (log intensity, higher = more binding, comparable within an allelic series) |
| ACCGGCCT | 8.52 upbm affinity estimate (log intensity, higher = more binding, comparable within an allelic series) |
| CCTTCGCG | 8.45 upbm affinity estimate (log intensity, higher = more binding, comparable within an allelic series) |
| CGAAGGAC | 8.57 upbm affinity estimate (log intensity, higher = more binding, comparable within an allelic series) |
| GCCACTCC | 8.79 upbm affinity estimate (log intensity, higher = more binding, comparable within an allelic series) |
| GCAGCCCC | 8.43 upbm affinity estimate (log intensity, higher = more binding, comparable within an allelic series) |
| GCACCGCC | 8.35 upbm affinity estimate (log intensity, higher = more binding, comparable within an allelic series) |
| GAGCGCAA | 8.29 upbm affinity estimate (log intensity, higher = more binding, comparable within an allelic series) |
| CAATCAAC | 9.95 upbm affinity estimate (log intensity, higher = more binding, comparable within an allelic series) |
| GGACCTAC | 8.47 upbm affinity estimate (log intensity, higher = more binding, comparable within an allelic series) |
| AGGAACCC | 8.22 upbm affinity estimate (log intensity, higher = more binding, comparable within an allelic series) |
